Experimental findings from PubChem BioAssay are described below.

Molecules are shown by their SMILES. Active and inactive are the calls of the source.

The subject of assay [1] is Plasmodium falciparum Sir2 (PF13_0152, Sir2A). The experiment in a line: Plasmodium falciparum Sir2A binding compounds – biochemical, small-molecule microarray, 635 nm fluorescence, primary screen (AID 1098).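 Note: score merges spot fluorescence intensity with its signal-to-noise ratio.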 The conditions noted are these: fluorescence 635 nm, higher = more signal.
Assay [2] in a line: probe aDKK1 binding to arrayed compounds – biochemical, biotinylated probe, 635/667 nm fluorescence, primary screen (AID 1099).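 Note: score merges 667nm spot fluorescence with signal to noise across triplicate slides.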 To be noted: small-molecule microarray, higher = more signal.
Assay [3] is described as follows: probe aCHRDL2 binding to arrayed compounds – biochemical, biotinylated probe, 635/667 nm fluorescence, primary screen (AID 1100). The conditions noted are these: small-molecule microarray, higher = more signal.
Assay [4] can be described thus: change in splice reporter luminescence, either direction, cell-based, HEK293, spliceosome inhibition project, primary screen (AID 1101).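 Note: HEK293 cells carrying a splicing-competent luciferase reporter gene; test concentration not given here.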 The conditions noted are these: HEK293 splicing luciferase reporter, 24 h, higher = more signal, called active from +8 up or from −8 down. (In general: Reporter assays use an easily measured gene product as a stand-in for the process of interest.)

The target in assay [5] is Fibroblast growth factor 10 (Homo sapiens) (UniProt O15520). The assay can be described thus: compounds binding fibroblast growth factor 10 – biochemical, small-molecule microarray, 635 nm fluorescence, primary screen (AID 1102). The conditions noted are these: FGF10 binding, fluorescence 635 nm, higher = more signal.
Chain of Fibroblast growth factor 10 (Homo sapiens) (O15520 whole entry, looked up): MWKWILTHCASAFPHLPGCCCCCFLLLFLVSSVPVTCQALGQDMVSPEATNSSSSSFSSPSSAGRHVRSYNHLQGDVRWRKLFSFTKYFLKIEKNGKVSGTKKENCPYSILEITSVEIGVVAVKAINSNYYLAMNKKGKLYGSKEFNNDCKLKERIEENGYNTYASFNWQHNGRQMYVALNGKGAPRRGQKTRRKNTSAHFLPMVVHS
Assay [6] deals with glycogen synthase kinase-3 (GSK3A per assay name; protocol says GSK3B). The assay can be described thus: compounds binding glycogen synthase kinase-3 – biochemical, small-molecule microarray, 635 nm fluorescence, GSK3A, primary screen (AID 1103). Note: the record names both GSK3A and GSK3B. To be noted: fluorescence 635 nm, higher = more signal.
The target of assay [7] is Epidermal growth factor receptor (Homo sapiens) (UniProt P00533). The assay can be described thus: compounds binding epidermal growth factor receptor – biochemical, small-molecule microarray, 635 nm fluorescence, primary screen (AID 1104).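 Note: score merges 667 nm emission intensity with spot signal to noise over triplicate slides.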 The conditions noted are these: EGFR binding, higher = more signal.
Chain of Epidermal growth factor receptor (Homo sapiens) (P00533 whole entry, looked up): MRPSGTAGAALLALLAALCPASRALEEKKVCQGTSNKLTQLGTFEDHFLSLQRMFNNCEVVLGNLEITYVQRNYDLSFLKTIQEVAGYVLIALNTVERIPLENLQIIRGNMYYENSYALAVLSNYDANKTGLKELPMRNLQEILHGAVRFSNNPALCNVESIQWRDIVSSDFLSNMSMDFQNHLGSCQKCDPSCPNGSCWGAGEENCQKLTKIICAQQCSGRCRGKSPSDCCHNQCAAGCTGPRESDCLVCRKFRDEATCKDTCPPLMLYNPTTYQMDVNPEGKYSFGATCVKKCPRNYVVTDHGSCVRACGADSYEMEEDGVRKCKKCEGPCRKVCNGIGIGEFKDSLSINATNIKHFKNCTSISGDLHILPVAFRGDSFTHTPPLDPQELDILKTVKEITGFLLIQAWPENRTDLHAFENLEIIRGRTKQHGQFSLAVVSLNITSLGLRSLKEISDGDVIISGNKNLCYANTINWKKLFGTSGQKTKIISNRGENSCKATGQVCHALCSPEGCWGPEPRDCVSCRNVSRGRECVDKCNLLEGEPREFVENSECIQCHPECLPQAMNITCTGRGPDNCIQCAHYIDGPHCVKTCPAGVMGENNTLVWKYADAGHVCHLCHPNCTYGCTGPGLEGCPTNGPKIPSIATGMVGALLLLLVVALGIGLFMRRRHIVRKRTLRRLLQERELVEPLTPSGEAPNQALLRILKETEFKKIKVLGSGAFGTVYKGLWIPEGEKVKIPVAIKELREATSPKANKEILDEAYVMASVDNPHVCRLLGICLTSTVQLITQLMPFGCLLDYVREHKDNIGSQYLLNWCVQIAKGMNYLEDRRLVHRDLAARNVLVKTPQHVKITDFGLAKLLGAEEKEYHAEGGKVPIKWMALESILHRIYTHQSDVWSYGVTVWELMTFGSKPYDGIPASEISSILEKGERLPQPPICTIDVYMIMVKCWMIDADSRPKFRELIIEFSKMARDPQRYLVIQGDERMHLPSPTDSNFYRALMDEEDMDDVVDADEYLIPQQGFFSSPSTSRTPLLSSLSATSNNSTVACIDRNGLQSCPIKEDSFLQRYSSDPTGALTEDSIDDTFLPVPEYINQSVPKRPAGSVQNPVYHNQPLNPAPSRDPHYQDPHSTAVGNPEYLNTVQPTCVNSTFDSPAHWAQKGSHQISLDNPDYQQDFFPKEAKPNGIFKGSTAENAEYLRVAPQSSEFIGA
Assay [8] concerns the target Follistatin-related protein 3 (Homo sapiens) (UniProt O95633). The experiment in a line: compounds binding follistatin-related protein 3 – biochemical, small-molecule microarray, 635 nm fluorescence, primary screen (AID 1105).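 Note: score merges emission near 667 nm and signal to noise per printed spot across three slides.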 To be noted: FSTL3 binding, higher = more signal.
In assay [9] the target is Dickkopf-related protein 1 (Homo sapiens) (UniProt O94907). The experiment in a line: small molecules binding DKK1 protein – biochemical, small-molecule microarray, 635 nm fluorescence scan, primary screen (AID 1106).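 Note: score merges emission near 667 nm with signal to noise over three replicate slides.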 To be noted: higher = more signal.
Chain of Dickkopf-related protein 1 (Homo sapiens) (O94907 whole entry, looked up): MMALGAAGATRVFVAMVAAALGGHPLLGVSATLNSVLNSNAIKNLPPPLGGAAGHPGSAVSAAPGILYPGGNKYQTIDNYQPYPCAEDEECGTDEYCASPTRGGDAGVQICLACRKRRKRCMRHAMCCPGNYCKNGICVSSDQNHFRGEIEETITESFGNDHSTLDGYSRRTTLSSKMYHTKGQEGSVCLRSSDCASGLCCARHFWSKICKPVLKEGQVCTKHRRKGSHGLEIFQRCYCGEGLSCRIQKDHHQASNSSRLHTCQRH
Assay [10] relates to Inhibin beta A chain (activin A). The assay can be described thus: small molecules binding activin A – biochemical, small-molecule microarray, 635 nm fluorescence scan, primary screen (AID 1107).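 Note: mouse activin A protein probed at 4.33 µg/mL on printed slides; score merges bound-protein fluorescence near 667 nm with spot signal-to-noise.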 The conditions noted are these: INHBA, higher = more signal.
Assay [11] concerns Human papillomavirus type 1a protein E7 (residues 44-93). The experiment in a line: small molecules binding HPV E7 44-93 – biochemical, small-molecule microarray, residues 44-93, 635 nm fluorescence, primary screen (AID 1108).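 Note: E7 fragment applied at 1 µg/mL in TBST for 1 h at 4 C; score combines spot fluorescence with its signal to noise ratio.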 The conditions noted are these: fluorescence 635 nm, higher = more signal.
The nature of assay [12]: hepatitis C replication reporter changes, two-sided – Huh7 cells, luciferase reporter, HCV replication inhibitor project, primary screen (AID 1109).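 Note: huh7 hepatoma cells harbouring a luciferase neomycin HCV replicon reporter; luciferase luminescence as measure of HCV replicon replication; test concentration not given here.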 To be noted: Huh7 HCV replicon luciferase reporter, 48 h; higher = more signal.
Assay [13] has as its target Left-right determination factor 2 (Homo sapiens) (UniProt O00292). The experiment in a line: small molecules binding LEFTY2 protein – biochemical, small-molecule microarray, 635 nm fluorescence scan, primary screen (AID 1110). To be noted: higher = more signal.
The target in assay [14] is Calmodulin-1 (Homo sapiens) (UniProt P0DP23). The assay can be described thus: small molecules binding calmodulin-1 with EGTA – biochemical, small-molecule microarray, Cy5-labelled CALM1, profiling panel (AID 1111).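 Note: labelled calmodulin applied in Tris saline Tween buffer holding calcium plus EGTA and DTT.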 The conditions noted are these: Cy5-CALM1 binding fluorescence, higher = more signal.
Assay [15] shares this target. The experiment in a line: small molecules binding Ca-loaded calmodulin-1 – biochemical, small-molecule microarray, Cy5-labelled CALM1, plus calcium, artefact control for SMM control-protein annotation, profiling panel (AID 1112).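 Note: score merges spot fluorescence with signal to noise from triplicate slides.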 To be noted: Cy5-CALM1 binding fluorescence, higher = more signal.
Assay [16] is described as follows: probe aWnt5a binding to arrayed compounds – biochemical, biotinylated probe, 635/667 nm fluorescence, primary screen (AID 1113).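 Note: score merges 667 nm fluorescence intensity with signal-to-noise per printed feature.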 To be noted: small-molecule microarray, higher = more signal.
Assay [17] can be described thus: probe aShh binding to arrayed compounds – biochemical, biotinylated probe, 635/667 nm fluorescence, primary screen (AID 1114).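 Note: probe is biotin-labelled aShh protein from a stem cell growth factor screen; measures binding of labelled protein to compounds printed on the slide; score merges feature fluorescence at 667 nm with signal-to-noise.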 To be noted: small-molecule microarray, higher = more signal.
Assay [18] is described as follows: probe aNog binding to arrayed compounds – biochemical, biotinylated probe, 635/667 nm fluorescence, primary screen (AID 1115).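 Note: probe is biotinylated aNog protein used at 0.15 µg/mL for 1 h at 4 C; z-score combines 667 nm fluorescence of each spot with its signal to noise.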 The conditions noted are these: small-molecule microarray, higher = more signal.
Assay [19] concerns the target Torsin-1A-interacting protein 1 (Homo sapiens) (UniProt Q5JTV8). The assay can be described thus: compound microarray binding of lysate hLAP1 – cell lysate, small-molecule microarray, COS7 lysate, 635/667 nm fluorescence, primary screen (AID 1116). The conditions noted are these: 635 nm fluorescence, higher = more signal.
Assay [20] deals with Alpha-bungarotoxin (Bungarus multicinctus) (UniProt P60615). The experiment in a line: compounds binding labelled alpha-BTX control protein – biochemical, small-molecule microarray, Alexa647 label, 635/667 nm fluorescence, artefact control for SMM control protein annotation, profiling panel (AID 1117). To be noted: alpha-BTX-A647 binding fluorescence, higher = more signal.
Chain of Alpha-bungarotoxin (Bungarus multicinctus) (P60615 whole entry, looked up): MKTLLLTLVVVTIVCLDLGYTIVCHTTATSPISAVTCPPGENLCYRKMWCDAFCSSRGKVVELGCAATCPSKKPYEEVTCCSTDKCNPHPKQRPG

Chain of Left-right determination factor 2 (Homo sapiens) (O00292 whole entry, looked up): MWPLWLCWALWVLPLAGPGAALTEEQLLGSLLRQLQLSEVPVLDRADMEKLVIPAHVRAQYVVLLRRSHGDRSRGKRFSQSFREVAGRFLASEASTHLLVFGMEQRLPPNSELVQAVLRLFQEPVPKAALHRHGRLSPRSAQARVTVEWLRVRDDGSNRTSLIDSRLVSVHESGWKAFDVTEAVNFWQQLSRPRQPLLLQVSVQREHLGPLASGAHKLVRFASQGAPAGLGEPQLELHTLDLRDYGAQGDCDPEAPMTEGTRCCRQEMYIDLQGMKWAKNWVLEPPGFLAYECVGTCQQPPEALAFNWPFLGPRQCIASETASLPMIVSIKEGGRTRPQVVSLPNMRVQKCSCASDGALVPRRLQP
Chain of Torsin-1A-interacting protein 1 (Homo sapiens) (Q5JTV8 whole entry, looked up): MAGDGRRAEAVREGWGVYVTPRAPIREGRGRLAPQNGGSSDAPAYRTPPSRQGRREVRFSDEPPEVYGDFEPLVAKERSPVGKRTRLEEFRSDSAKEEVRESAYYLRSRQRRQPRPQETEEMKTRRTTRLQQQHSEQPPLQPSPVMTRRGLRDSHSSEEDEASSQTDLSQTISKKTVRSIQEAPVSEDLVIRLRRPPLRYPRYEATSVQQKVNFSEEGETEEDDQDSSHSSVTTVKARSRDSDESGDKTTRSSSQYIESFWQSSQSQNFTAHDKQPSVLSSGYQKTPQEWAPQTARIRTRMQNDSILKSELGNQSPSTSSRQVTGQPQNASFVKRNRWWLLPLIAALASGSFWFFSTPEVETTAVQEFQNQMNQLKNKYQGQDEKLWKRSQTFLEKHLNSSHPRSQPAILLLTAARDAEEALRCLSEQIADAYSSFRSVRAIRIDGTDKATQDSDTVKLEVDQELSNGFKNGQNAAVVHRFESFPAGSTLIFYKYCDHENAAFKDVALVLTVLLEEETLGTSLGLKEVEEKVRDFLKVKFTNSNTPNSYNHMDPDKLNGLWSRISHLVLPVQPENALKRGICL
Chain of Follistatin-related protein 3 (Homo sapiens) (O95633 whole entry, looked up): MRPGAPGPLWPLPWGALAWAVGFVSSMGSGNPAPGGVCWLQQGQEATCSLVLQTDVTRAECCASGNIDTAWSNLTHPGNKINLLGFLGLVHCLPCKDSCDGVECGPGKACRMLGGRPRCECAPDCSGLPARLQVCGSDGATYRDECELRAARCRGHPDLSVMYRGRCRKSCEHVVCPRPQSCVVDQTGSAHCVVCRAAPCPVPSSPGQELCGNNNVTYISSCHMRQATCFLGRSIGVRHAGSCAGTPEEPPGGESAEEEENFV

With `O=C(CS)NCCCCCNC(=O)[C@H]1C[C@H]2C(=O)N3CCC[C@H]3C(=O)N2[C@H]1c1cccc(OCCO)c1`, the composite z-score in [1] stood at 1.17; in assay [2], 0.0187; in [3], 0.367; in assay [5] it was 1.35; in [6], 1.32; in [7], 0.194. Moreover, the composite z-score was 1.41 in assay [8]; 1.57 in assay [9]; 1.3 in [10]; 0.435 in assay [11]; 0.691 in [13]; -0.8 in assay [14]. Besides, the composite z-score in [15] was -1; in assay [16], 0.128; in assay [17], -0.138; in assay [18] it was -0.347; in [19], 1.22; in assay [20] it was 1.55. For the same compound, the z-score in [4] is 0.378 (inactive); in [12], 0.235.

As for `CO[C@@H]1COC(=O)CCC[C@@H](C)[C@H](OC)COC(=O)CCC[C@H]1C`, the composite z-score is 0.691 in [1]; -0.224 in assay [2]; -0.755 in [3]; 0.0939 in assay [5]; 0.534 in assay [6]; 0.379 in assay [7]. Moreover, the composite z-score in assay [8] was 0.715; in assay [9], 0.731; in assay [10], -0.0672; in assay [11], -0.341; in assay [13], 0.862; in [14] it was -0.454. In addition, the composite z-score in assay [15] is -0.966; in assay [16] it was -0.0445; in assay [17], -0.206; in assay [18], -0.303; in [19], 0.665; in assay [20], -0.12. The z-score is 0.349 (inactive) in [4] and -1.38 in assay [12].

Turning to `C=COC[C@H]1CN2[C@@H](CC[C@@H](C)[C@@H]2c2ccc(Br)cc2)C(=O)O1`, the composite z-score in assay [1] is 0.729; in assay [2], -0.41; in assay [3], -0.601; in assay [5], 0.273; in [6], 0.665; in assay [7], 0.498. Also, the composite z-score in [8] stood at 0.694; in [9] it was 0.928; in assay [10] it was 0.611; in assay [11], 0.864; in assay [13], 0.792; in [14] it was 0.537. Further, the composite z-score in assay [15] was -0.092; in assay [16], -0.176; in assay [17], -0.304; in [18], -0.0286; in assay [19] it was -0.415; in [20], 0.166. For the same compound, the z-score in [4] was -1.09 (inactive); in [12] it was 0.924.

In the case of `CC(C)=NOCc1ccc(-c2cc(-c3ccccc3)no2)cc1`, the composite z-score was 0.0628 in assay [1]; -0.285 in assay [2]; -0.515 in [3]; 0.356 in assay [5]; 0.283 in assay [6]; 0.279 in [7]. For the same compound, the composite z-score in [8] is -0.026; in assay [9], 0.32; in assay [10], 0.216; in assay [11], -0.0501; in assay [13] it was 0.384; in assay [14], -0.555. The composite z-score in assay [15] is -0.498; in assay [16] it was -0.0701; in assay [17], -0.214; in assay [18] it was -0.139; in [19], 0.0444; in assay [20], -0.0299. Further, the z-score in assay [4] was 0.468 (inactive); in [12] it was -0.115.

Consider `CCOC(=O)CCN1C(=O)[C@H]2[C@H]3[C@H](O)[C@H](O)CC(=NOC[C@@H](O)COCc4ccco4)[C@H]3CC[C@H]2C1=O`, for which the composite z-score was 0.413 in [1]; 0.0262 in assay [2]; -0.5 in [3]; 0.449 in [5]; 0.596 in [6]; 0.328 in assay [7]. Besides, the composite z-score in assay [8] is 0.608; in assay [9], 0.433; in assay [10], 0.0553; in assay [11], 1.11; in [13], 0.622; in assay [14] it was -0.039. The composite z-score in [15] is -0.438; in assay [16] it was -0.152; in assay [17], -0.0769; in assay [18], -0.0446; in assay [19], 0.0386; in [20], 0.351. For the same compound, the figures for the z-score in assay [4] and in assay [12] were -1.12 (inactive) and -2.99, respectively.

Take `Cn1cccc1C(O)C1C=CC2C(=O)NC(=O)C2N1Nc1ccccn1` (stereo not given): the composite z-score in assay [1] is 0.71; in assay [2], 0.0275; in assay [3], 0.0176; in [5] it was -0.121; in [6] it was -0.0788; in [7], 0.459. Besides, the composite z-score in [8] is 0.533; in assay [9], 0.133; in assay [10], 1.49; in assay [11] it was -1.15; in assay [13] it was -0.136; in assay [14], -0.0487. The composite z-score in assay [15] is -0.472; in assay [16] it was -0.0512; in [17], 0.0723; in [18], -0.0446; in assay [19] it was -0.0327; in [20], -0.086. The z-score is 1.36 (inactive) in [4] and -0.803 in assay [12].
